The full list was thinned out, with hits kept by preference.
Shiga inhibitor: blocks Shiga toxin action in Vero cells | Vero cells, Shiga toxin protein synthesis inhibition reporter | inhibition, % at 38.7 µM | hit rate 9.2% among 290,000; in the data active = inhibition mostly above about 28%, no sharp cut-off; inactive = mostly below about 43%
RE007 growth inh: less growth of the S. pombe RE007 Vpr strain; hit rate 0.21% among 360,000; Potency, µM (highest dose often 92.2 µM), most hits filed as inhibitors; S. pombe RE007 Vpr strain, BacTiter-Glo ATP luminescence, 24 h; active = well fitted falling curve with a large enough effect; inconclusive = small, poorly fitted or top-dose-only effect; inactive = no such curve, though single readings can be large or run the other way; also: nearly all actives have a fitted effect of over 50% in size
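Fission yeast RE007 carrying one integrated HIV-1 vpr copy, seeded at OD 0.01 in PMG+AL medium with 23 nL pinned compound. Grown 24 h at 30 degrees; viability read by BacTiter-Glo luminescence after 5 min.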
LmPK inh: blocks Leishmania mexicana pyruvate kinase activity; purified LmPK, Kinase-Glo ATP luminescence, 1 h; AID 1721; Potency, µM (highest dose often 57.5 µM), usual class: inhibitors; Q27686; hit rate 0.37% among 290,000
Target sequence (Q27686 whole entry, looked up): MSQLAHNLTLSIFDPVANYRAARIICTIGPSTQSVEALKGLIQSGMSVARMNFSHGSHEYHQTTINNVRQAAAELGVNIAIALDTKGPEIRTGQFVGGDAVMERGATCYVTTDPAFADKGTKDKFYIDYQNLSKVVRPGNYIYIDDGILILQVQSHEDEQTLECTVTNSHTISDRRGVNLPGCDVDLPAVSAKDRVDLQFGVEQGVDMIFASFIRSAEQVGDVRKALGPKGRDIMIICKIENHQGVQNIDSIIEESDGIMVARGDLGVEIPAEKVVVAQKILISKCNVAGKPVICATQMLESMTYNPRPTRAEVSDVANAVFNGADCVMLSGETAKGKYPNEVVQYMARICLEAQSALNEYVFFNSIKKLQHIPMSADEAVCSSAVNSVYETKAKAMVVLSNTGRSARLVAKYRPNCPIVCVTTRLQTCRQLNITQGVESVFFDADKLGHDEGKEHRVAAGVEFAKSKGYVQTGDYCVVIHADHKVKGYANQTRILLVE
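Kinase-Glo luminescence read after 1 h RT reaction of 0.1 nM LmPK with 0.5 mM PEP and 0.1 mM ADP. Activity scaled between uninhibited and enzyme-free controls.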
Tb PYK inh: blocks Trypanosoma brucei pyruvate kinase. Q57TT1. TbPYK enzyme, Kinase-Glo Plus ATP luminescence, 45 min. Potency, µM (series often up to 76.8 µM), actives largely listed as inhibitors. hit rate 0.12% among 410,000; also: nearly all actives have a fitted effect of over 50% in size
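In this concentration-response screen, enzyme-free wells defined baseline while DMSO plates tracked drift. Each reaction combined TbPYK, substrate, compound and 130 uM ADP for 45 min at room temperature. Kinase-Glo Plus luminescence gave the signal.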
CHX counter: counter-screen hit for Shiga toxin inhibitors, cycloheximide. cell reporter, cycloheximide protein synthesis inhibition counterscreen. max response, %. hit rate 12% among 300,000; in the data active = max response mostly above about 13%, no sharp cut-off; inactive = mostly below about 14%; also: read at 38.3 µM for the half of the compounds with a filed dose
Giardia FBPA inh: blocks Giardia fructose-bisphosphate aldolase activity; Potency, µM (highest dose often 59.6 µM), usual class: inhibitors; AID 2451; hit rate 0.71% among 290,000; purified Giardia FBPA; also: nearly all actives have a fitted effect of over 55% in size
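Giardia FBPA (40 nM reagent) was preincubated 10 min at RT with compound (up to 57.5 uM final), then substrate plus GAPDH/TPI/NAD/arsenate coupling system with diaphorase/resazurin was added; resorufin fluorescence (525/598 nm) was read after 20 min.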
Large screens that a line does not name were inactive. Unless noted, calls follow the shape of the dose curve; as a rule, active = well fitted curve in the direction sought with a large enough effect; inconclusive = small, poorly fitted or top-dose-only effect, or another doubt; inactive = no such curve, though single readings can be large; an effect the other way counts as inactive or inconclusive.

O=C(Nc1nnc(C2CCCCC2)s1)c1ccco1	Shiga inhibitor 80, CHX counter 34
CCCCc1ccc(NC2=NCCCS2)cc1	Shiga inhibitor 42, CHX counter 30
Cc1c(C(=O)N2CCC(C)CC2)c(S(=O)(=O)NCc2ccc(Br)cc2)c(C)n1C	none (no result: Shiga inhibitor, RE007 growth inh, LmPK inh, CHX counter, Giardia FBPA inh)
c1coc(Cn2c(-c3ccco3)nc3ccccc32)c1	Shiga inhibitor 45.3, CHX counter 17.1
Cc1cc(SCc2cccc(Cl)c2)nc(=O)[nH]1	none
Cc1ccc(NC(=O)C2CCCN2S(=O)(=O)c2cccc3nsnc23)c(Br)c1 (centres undefined)	none (no result: Shiga inhibitor, RE007 growth inh, LmPK inh, CHX counter, Giardia FBPA inh)
CC(=O)NCCNC(=O)c1ccc(CSc2ccc(Cl)cc2)cc1	Shiga inhibitor 94, CHX counter 37
COc1ccc(CCNC(=O)CCCn2c(=O)c3cccn3c3ccc(F)cc32)cc1OC	none (no result: Shiga inhibitor, RE007 growth inh, LmPK inh, CHX counter, Giardia FBPA inh)
CN(C(=O)Cn1c(=O)n(Cc2ccc(C(=O)NCc3ccc4c(c3)OCO4)cc2)c(=O)c2ccccc21)c1ccccc1	none (no result: Shiga inhibitor, RE007 growth inh, LmPK inh, CHX counter, Giardia FBPA inh)
CCOC(=O)C1CCN(C(=O)CN2c3ccc(CC)cc3-c3ccccc3S2(=O)=O)CC1	none (no result: Shiga inhibitor, RE007 growth inh, LmPK inh, CHX counter, Giardia FBPA inh)
NC(=O)c1ccc(NC(=O)COC(=O)/C=C/c2ccc3c(c2)OCO3)cc1	Shiga inhibitor 66, CHX counter 26
Clc1ccc(-c2noc(CN3CCCC3)n2)cc1	Shiga inhibitor 64.6, CHX counter 37.5
Cc1ccccc1C(=O)Nc1ccc(Br)c(C)n1	Shiga inhibitor 80.6, RE007 growth inh inconclusive, CHX counter 48.9
COc1ccc(C(=O)N(C)Cc2ccc(C)o2)cc1OC1CCN(C(C)C)CC1	none (no result: Giardia FBPA inh)
Cc1ccc2nc(-c3ccc(NC(=S)NCCC(C)C)cc3)sc2c1	none (no result: Shiga inhibitor, RE007 growth inh, LmPK inh, CHX counter, Giardia FBPA inh)
O=[N+]([O-])c1cccc(-c2nnc(-c3ccccc3)o2)c1	Shiga inhibitor 67, RE007 growth inh inconclusive, CHX counter 45
Cn1cccc1/C=N/NC(=O)c1sc2ccccc2c1Cl	CHX counter 40
FCCCOc1ccc(-c2nccc(-c3ccc(Br)cc3)n2)cc1	none
Cc1cccc(CN2CCc3c(OCC(=O)N4CCCc5ccccc54)cccc3C2=O)c1	CHX counter 14
Cc1ccc(NC2=C(NCCO)C(=O)c3ccccc3C2=O)cc1	Shiga inhibitor 87, CHX counter 32, Giardia FBPA inh inconclusive
O=C(NCCN1CCOCC1)c1cc(-c2ccco2)on1	Shiga inhibitor 30.9
CCN1C(=O)[C@H]2[C@H]3[C@H](O)[C@H](O)C/C(=N/O[C@@H]4O[C@H](COC(C)=O)[C@@H](OC(C)=O)[C@H](OC(C)=O)[C@H]4OC(C)=O)[C@@H]3CC[C@@H]2C1=O	none (no result: Shiga inhibitor, RE007 growth inh, LmPK inh, Tb PYK inh, CHX counter)
Nc1nc(CSC(=S)N2CCOCC2)nc(Nc2ccccc2)n1	Shiga inhibitor 94, CHX counter 54
Cc1ccc(-c2[nH]ncc2C(=O)c2ccc(Br)cc2)c(O)c1	CHX counter 11
COc1cc(CSc2ncc(CO)n2Cc2ccc(C)cc2)cc(OC)c1	none (no result: Shiga inhibitor, RE007 growth inh, LmPK inh, CHX counter, Giardia FBPA inh)
CC(=O)c1c(C)[nH]c(C(=O)Nc2nc(-c3ccccc3)c(C)s2)c1C	CHX counter 22.9
Cc1ccc(NC(=O)Cn2c(=O)n(Cc3nc(-c4ccccc4)no3)c(=O)c3ccccc32)c(C)c1	none (no result: Shiga inhibitor, RE007 growth inh, LmPK inh, CHX counter, Giardia FBPA inh)
CC(=O)N1CC(C)Sc2ccc(S(=O)(=O)NCCc3ccccc3)cc21 (centres undefined)	Shiga inhibitor 56, CHX counter 32 (no result: Giardia FBPA inh)
CCOc1ccc(Cn2nnc3c(=O)[nH]c(C4CCN(C(=O)c5ccccc5)CC4)nc32)cc1	none (no result: Shiga inhibitor, RE007 growth inh, LmPK inh, CHX counter, Giardia FBPA inh)
CCC(=O)N1c2ccccc2CC1C(=O)NCCc1ccc(OC)c(OC)c1 (centres undefined)	none (no result: Shiga inhibitor, RE007 growth inh, LmPK inh, CHX counter, Giardia FBPA inh)
CC1CCCN(C(=O)Nc2ccc(Br)cc2Cl)C1 (centres undefined)	Shiga inhibitor 96, CHX counter 45
COc1ccc(C2C(C(=O)c3ccc(C)o3)=C(O)C(=O)N2Cc2cccnc2)cc1OC (centres undefined)	none
CCC(C)C(=O)Nc1nnc(CCc2ccccc2)s1 (centres undefined)	CHX counter 19
COc1ccc2nc3c(c(-c4ccccc4)c2c1)CCC3	none
CNC(=O)N(C1=NCC(C)(C)S1)c1ccc(F)c(Cl)c1	none
CCOc1ccccc1NC(=O)Cn1c(=O)n(CCCC(=O)NCCc2ccc(C)cc2)c(=O)c2ccccc21	none (no result: Shiga inhibitor, RE007 growth inh, LmPK inh, CHX counter, Giardia FBPA inh)
C=CCN1C(=O)C(=O)N(Cc2nc3ccccc3s2)C1=O	Shiga inhibitor 77, CHX counter 34
CCOc1ccc(Nc2nc(N)nc(CSC(=S)N3CCOCC3)n2)cc1	CHX counter 44
NC(=O)c1ccccc1-c1nc(-n2ccnc2)c2ccccc2n1	none (no result: Shiga inhibitor, RE007 growth inh, LmPK inh, Tb PYK inh, CHX counter)
CN=CC1=C(O)CC(C)(C)CC1=O	none
COc1ccccc1-c1nnc(SCc2ccccn2)n1C	none
COC(=O)C(C(=O)OC)c1ncc(C(F)(F)F)cc1Cl	none
O=C(CSc1nnc(Cc2ccsc2)o1)c1ccccc1	CHX counter 21
CCCNC(=S)Nc1ccc(Cl)cc1Cl	Shiga inhibitor 41
COc1ccc(O)c(/C=C(\C#N)C(=O)Nc2ccccn2)c1	Shiga inhibitor 53, CHX counter 26
CC1(C)CC(=O)C2=C(C1)C(c1cn(-c3ccccc3)nc1-c1ccccc1)C(C#N)=C(N)O2 (centres undefined)	CHX counter 23.1
CC(=O)Nc1ccc(NC(=O)COC(=O)/C=C/c2ccc3c(c2)OCO3)cc1	none (no result: Shiga inhibitor, LmPK inh, CHX counter, Giardia FBPA inh)
Cc1cc(/C=N/NC(=O)c2nn(C)cc2Cl)c(C)n1-c1cccc(Br)c1	CHX counter 17.5
O=C(CCN1CCCC1Cc1ccccc1)c1ccc2c(c1)OCCO2 (centres undefined)	RE007 growth inh 25µM
COC(=O)C1=C(C(=O)OC)[C@@H]2N(C)c3ccccc3[C@@]23C[C@@H](CO)N(C(=O)c2cc(C)oc2C)C3=N1	none (no result: Shiga inhibitor, RE007 growth inh, Tb PYK inh, CHX counter)
CS(=O)(=O)N1CCC2(CCN(Cc3nccs3)CC2)CC1	none (no result: Shiga inhibitor, RE007 growth inh, LmPK inh, CHX counter)
CC(C)c1cc2c(s1)c1cnn(Cc3ccccc3F)c(=O)c1n2C	none (no result: RE007 growth inh, LmPK inh, Tb PYK inh, Giardia FBPA inh)
O=C(N/N=C/c1cccc2cccnc12)c1ccccc1O	Shiga inhibitor 83.9, CHX counter 32.1, Giardia FBPA inh inconclusive
COc1ccc(-c2cn(CC3CCCCC3)nn2)cc1	Shiga inhibitor 17, CHX counter 16
O=C1c2ccccc2NC(c2ccccc2O)N1c1ccc(F)cc1 (centres undefined)	Shiga inhibitor 55.7, CHX counter 66.6
CSC1=NSC2=NC(=O)/C(=C\c3ccc(OC(=O)c4ccco4)cc3)C(=N)N12	Shiga inhibitor 34, CHX counter 19
N#Cc1ccsc1NC(=O)CSc1ncnc2ccccc12	CHX counter 14.7
Cc1ccc(CN2CN(S(=O)(=O)c3cccs3)c3nc4ccccc4nc32)cc1	Shiga inhibitor 81, CHX counter 91
